Among the data in PubChem BioAssay (EPA / NIEHS) are AC50 and outcome values, retold here.

Structures are written as SMILES. Inconclusive results are not listed. Activity calls are given as the source filed them. How the source made its calls: active means hit-call score of the fitted dose curve at least 0.9, where 1 is the maximum; inconclusive means response in the unintended direction; inactive means score below 0.9.

The assay can be described thus: Tanguay_ZF_120hpf_TR_legacy: (Legacy) Oregon State University Tanguay Lab 120 Hour Post-fertilization zebrafish Assay for Touch Response (AID 2283667). The procedure: Tanguay_ZF_120hpf_legacy is a whole embryo, multiplexed endpoint assay using zebrafish larvae exposed for 120 hours post fertilization on a 96-well plate.Tanguay_ZF_120hpf_TR_legacy is one of one assay component(s) measured or calculated from the Tanguay_ZF_120hpf_legacy assay. It is designed to make measurements of zebrafish development as detected with brightfield microscopy of developing zebrafish embryos.Data from the assay component Tanguay_ZF_120hpf_TR_legacy was analyzed into 1 assay endpoints. This assay endpoint, Tanguay_ZF_120hpf_TR_legacy, was analyzed in the positive analysis fitting direction relative to DMSO as the negative control and baseline of activity. Using a type of morphology reporter, gain-of-signal activity can be used to understand changes in developmentals as they relate to the whole embryo. To generalize the intended target to other relatable targets, this assay endpoint is annotated to the zebrafish development intended target family, where the subfamily is embryonic functional response.
Zebrafish husbandry: Tropical 5D wild-type adult zebrafish were housed in at an approximate density of 1000 per 100 gallon tank at the Sinnhuber Aquatic Research Laboratory, Oregon State University, Corvallis, OR. Each tank was kept at standard laboratory conditions of 28C on a 14-h light/10-h dark photoperiod in fish water consisting of reverse osmosis water supplemented with a commercially available salt (Instant Ocean). Spawning funnels were placed into the tanks the night prior, and embryos were collected and staged. […] Ten microliters of each row of dilution plate 2 was added to 2 exposure plates. The final DMSO concentration used was 0.64% (vol/vol). Thirty-two embryos were also exposed to 5uM trimethyltin chloride (positive control). Plates were sealed to prevent evaporation and foil covered to reduce light exposure and kept in a 28C incubator. Embryos were statically exposed until 120 hpf. At 24 hpf, embryos were assessed for photomotor response using a custom photomotor response analysis tool (PRAT) and for developmental toxicity endpoints (MO24: mortality at 24 hpf, DP: developmental progression, SM: spontaneous movement, and NC: notochord distortion). At 120 hpf, locomotor activity was measured using Viewpoint Zebralab and assessed for 18 endpoints. Zebrafish acquisition and analysis program (ZAAP), a custom program designed to inventory, acquire, and manage zebrafish data, was used to collect developmental endpoints as either present or absent (i.e., binary responses were recorded). If mortality occurred for an embryo (at either 24 or 120 hpf), the non-mortality endpoints were not measured.
A word on the AC50: it is the concentration giving half of the maximal activity seen. Turning to `c1ccc(C(O[C@@H]2CCCN(CCc3ccc4c(c3)OCO4)C2)c2ccccc2)cc1`, the AC50 is 53.6 µM (active).

Take `O=C(O)[C@H](O)[C@@H](O)C(=O)O`: the call was inactive.

As to `c1ccc2cc3ccccc3cc2c1`, the compound was classed as inactive.

For the compound `CCN(CC)C(=S)SSC(=S)N(CC)CC`, the AC50 is 2.17 µM (active).

Take `c1ccc2ncccc2c1`: the call was inactive.

For `CCc1cccc(CC)c1N`, the outcome was inactive.

For the compound `CC(C)C(=O)Nc1ccc([N+](=O)[O-])c(C(F)(F)F)c1`, the outcome was inactive.

In the case of `CCCCCCOC(=O)CC(CC(=O)OCCCCCC)(OC(=O)CCC)C(=O)OCCCCCC`, the compound was called inactive.

In the case of `OCCNCCO`, the outcome was inactive.

In the case of `CCCCCCCCCCCCCCO`, the result was inactive.

For `C[C@@H](Oc1ccc(CNC(=O)c2cccnc2Oc2ccc3c(c2)OCO3)c(F)c1)C(=O)O`, the call was inactive.

In the case of `O=C(O)c1cccc(C[C@@H]2COc3ccc(OCc4nc5cc(F)ccc5s4)cc3[C@@H]2O)c1`, the call was inactive.

On to `COc1cc2c(c(OC)c1OC)-c1ccc(OC)c(=O)cc1[C@@H](NC(C)=O)CC2`, for which the AC50 is 13.3 µM (active).

Turning to `O=C(O)c1ccc2c(c1)nc(C(=O)NC1CCN(C3CC3)CC1)n2Cc1cc(-c2ccc(Cl)s2)on1`, the call was inactive.

Regarding `CCCCCOC(C)=O`, the call was inactive.

For the compound `CCOC(N)=O`, the call was inactive.

For `O=S(=O)(O)c1ccc(N=Nc2c(O)ccc3cc(S(=O)(=O)O)ccc23)cc1`, the outcome was inactive.

With `OCc1ccccc1`, the result was inactive.

As for `CCCCN1C(=O)[C@@H]([C@H](O)C2CCCCC2)NC(=O)C12CCN(Cc1ccc(Oc3ccc(C(=O)O)cc3)cc1)CC2`, the compound was called inactive.

Regarding `CCCCCCCCCC`, the call was inactive.

Take `O=c1[nH]cnc2c1ncn2[C@H]1CC[C@@H](CO)O1`: the compound was called inactive.

As for `CC(C)c1nnc2ccc(-c3ocnc3-c3cc(F)ccc3F)cn12`, the call was inactive.

Turning to `NC(=O)N(O)[C@@H]1COc2cc(OCc3ccccc3)ccc21`, the outcome was inactive.

As for `CCCCC(CC)C(=O)OCCOCCOCCOC(=O)C(CC)CCCC` (stereo not given), the compound was called inactive.

For `OCCOCCOCCO`, the outcome was inactive.

Turning to `Cc1ncc([C@@H](CCCCCCc2ccc3c(n2)NCCC3)CC(=O)O)cn1`, the call was inactive.

For `COS(C)(=O)=O`, the compound was classed as inactive.

Turning to `CCCc1ccccc1`, the result was inactive.

As to `Nc1ccn([C@@H]2O[C@H](CO)[C@@H](O)[C@@H]2O)c(=O)n1`, the result was inactive.

For the compound `OC(CCl)CCl`, the compound was called inactive.

Consider `O=C1CN(N=Cc2ccc([N+](=O)[O-])o2)C(=O)N1`, for which the call was inactive.

Consider `CCCOc1ccc(S(=O)(=O)N2CCN(CC)CC2)cc1-c1nc2c(CC)n(Cc3ccccn3)nc2c(=O)[nH]1`, for which the call was inactive.

In the case of `OCC(CO)(CO)CO`, the outcome was inactive.

Take `COc1cc(C(C)C)c2c(c1)S(=O)(=O)N(COc1cc(=O)n3cccc(OCCN4CCCCC4)c3n1)C2=O`: the call was inactive.

With `c1ccc2c(c1)-c1cccc3c1c-2cc1ccccc13`, the call was inactive.

`CCCCOC(=O)c1ccccc1`: the result was inactive.

For the compound `CC(=O)c1ccccc1`, the call was inactive.

`CNC(C)=O`: the compound was classed as inactive.

On to `O=S1(=O)CCCO1`, for which the call was inactive.

As for `CCc1ccc(O)c(C(C)(C)C)c1`, the compound was classed as inactive.
